HT1080 IDH1KD tx = kills HT-1080 cells with IDH1 knockdown | HT-1080 IDH1 knockdown viability, ATP luminescence, 48 h | Potency, µM (highest dose often 46.1 µM), most hits filed as cytotoxic | 360,000 tested, 2% active
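Luminescent ATP read-out (CellTiter-Glo, 10 min at room temperature) after 48 h compound exposure at 37 °C gave viability of IDH1-knockdown HT-1080 cells. Activity was normalised to DMSO and cell-free wells, then fitted as concentration-response curves.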
SW480 rerep = DNA re-replication induction in SW480 cells | Potency, µM (top dose mostly 46.1 µM), hits mostly activators | SW480 DNA re-replication, Hoechst DNA content imaging, 48 h | 340,000 tested, 1.8% active; further: nearly all actives have a fitted effect of over 55% in size
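Per well, 250 cells were exposed to pinned compound for 48 hr. Nuclear DNA was visualised with Hoechst (40 min, 37 C) and total object intensity recorded by fluorescence scanning.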
MCF10A rereplic = DNA re-replication induction in MCF 10a cells. Potency, µM (series often up to 46.1 µM), usual class: activators. MCF 10A DNA re-replication, Hoechst nuclear intensity, 48 h. 350,000 tested, 2.9% active; further: nearly all actives have a fitted effect of over 50% in size
KB-V1 cytotox = KB-V1 MDR subline cytotoxicity; KB-V1 MDR cells viability, CellTiter-Glo, 72 h; Potency, µM (highest dose often 46.1 µM), hits mostly cytotoxic; 400,000 tested, 3.4% active; AID 1347076; further: nearly all actives have a fitted effect of over 60% in size
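Following 72 h at 37 degrees C with compound, KB-V1 cell viability was read by CellTiter-Glo luminescence, medium being phenol-red-free DMEM plus 10% FBS; concentration-response parameters came from normalized, curve-fitted qHTS data.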
HT1080-NT tox = kills 2HG-producing HT-1080-NT fibrosarcoma cells | AID 686970 | Potency, µM (doses to about 46.1 µM), most hits filed as cytotoxic | HT-1080-NT fibrosarcoma viability, CellTiter-Glo ATP luminescence, 48 h | 360,000 tested, 1.6% active;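 further: NT is the 2HG producing partner of a matched IDH1 knockdown line; nearly all actives have a fitted effect of over 55% in size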
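Fibrosarcoma NT cells, 750 per well in 5% FBS RPMI, were exposed to compound for 48 hours. Viability: CellTiter-Glo luminescence.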
KB-3-1 cytotox = kills parental KB-3-1 adenocarcinoma cells; Potency, µM (titrated, usually from 46.1 µM), usual class: cytotoxic; 400,000 tested, 1.4% active; AID 1347075; KB-3-1 viability, CellTiter-Glo ATP luminescence, 72 h; further: nearly all actives have a fitted effect of over 60% in size
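72 h, 37 °C compound treatment of KB-3-1 parental cells; CellTiter-Glo added, 10 min, luminescence read. Data corrected against DMSO-only plates and normalized before curve fitting.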
Numbers stand for hits; – = inactive; ? = inconclusive; · = no result given; [ ] = dose if it differs, or a comment. An excerpt weighted towards active compounds, which were near 7.9% of everything screened. The call rests on the fitted dose curve; in most records, active means well fitted curve in the direction sought with a large enough effect; inconclusive means small, poorly fitted or top-dose-only effect, or another doubt; inactive means no such curve, though single readings can be large; an effect the other way counts as inactive or inconclusive.

SMILES	HT1080 IDH1KD tx	SW480 rerep	MCF10A rereplic	KB-V1 cytotox	HT1080-NT tox	KB-3-1 cytotox
O=C(c1ccc(Br)cc1)c1cc([N+](=O)[O-])ccc1N1CCOCC1	5.8µM	0.581µM	?	4.61µM	5.17µM	–
CN(C)S(=O)(=O)N(CC(=O)N1CCC(Cc2ccccc2)CC1)c1ccccc1	–	–	–	–	–	–
Nc1nc2ccccc2n1S(=O)(=O)c1ccc(Cl)cc1	–	·	·	–	–	–
CCC(C)c1ccc(NC(=O)Nc2cnccn2)cc1 (centres undefined)	8.2µM	3.3µM	5.8µM	?	?	3.3µM
Cc1cc(C)nc(/N=C(\N)Nc2ccc(OCc3ccccc3)cc2)n1	?	?	?	?	18µM	?
CCN(CC)P(=O)(Nc1ccc(C)cc1Br)c1ccc(N(C)C)cc1NC(=O)c1ccco1 (centres undefined)	–	?	?	18µM	–	?
O=C1NC(Cc2ccc(O)cc2)c2nc3cc(F)ccc3c(=O)n2-c2cc3ccccc3cc21 (centres undefined)	18µM	·	·	?	15µM	15µM
Cc1cccc(N2CCN(C(=O)c3cc(C)oc3C)CC2C)c1 (centres undefined)	–	–	?	14.6µM	–	18.4µM
Cc1ccccc1CSCC(=O)NC1CCCC1	–	–	–	–	–	–
Cc1ccc(CS(=O)(=O)c2ncc(Cl)c(C(=O)Nc3nnc(C(C)C)s3)n2)cc1	9.2µM	–	?	?	20.6µM	?
CCc1cccc(NC(=O)Cn2c(=O)n(CCC(=O)NCc3ccccc3Cl)c(=O)c3sccc32)c1	·	·	·	–	·	–
COc1ccc(-c2noc(-c3ccc(N4CCN(c5ccccc5)CC4)c([N+](=O)[O-])c3)n2)cc1	·	·	·	–	·	–
Cc1ccc(Cl)cc1N1CCN(C(=O)C(C)n2ncn3cccc3c2=O)CC1 (centres undefined)	–	–	–	–	–	?
O=C(Nc1ccc(F)cc1)c1cccnc1Oc1ccccc1	–	–	–	–	–	–
Cc1[nH]c2ccccc2c1/C=N/Nc1nc(N2CCCCC2)nc(N2CCCCC2)n1	–	–	–	?	–	–
COc1ccc(C)cc1NC(=O)c1ccc(CN2CCc3ccccc3C2)cc1	–	–	?	–	–	–
CC(C)(C)Nc1ncnc2sc(-c3ccccc3)cc12	–	?	18µM	–	–	?
COc1cc(OC)c(NC(=O)c2c3c(nc4ccccc24)C(=O)N(C2CCCCC2)C3)cc1Cl	·	·	·	–	·	?
CCc1ccccc1NC(=O)CNC(=O)c1cccc(S(=O)(=O)N2CCN(Cc3ccccc3)CC2)c1	–	–	–	16µM	–	?
COc1ccc(CN(C)CC(=O)NC(=O)NCc2ccccc2)cc1OC	–	–	–	–	–	–
COc1ccc(C2c3cccn3CCN2S(=O)(=O)c2ccc([N+](=O)[O-])cc2)cc1 (centres undefined)	·	·	·	–	·	–
COc1ccc(C(=O)Nc2cnn(Cc3ccc(Cl)cc3)c2)cc1OC	?	–	11.6µM	–	?	5.8µM
Cn1c(NCc2ccncc2)nc2cc(-c3ccsc3)sc2c1=O	–	·	·	–	–	–
CCc1cc(CNC(=O)c2cccc(OC3CCN(S(C)(=O)=O)CC3)c2)on1	–	–	–	?	16µM	?
COc1ccc(Cn2c(C)nc3ccc([N+](=O)[O-])cc3c2=O)cc1	–	–	–	–	–	–
SMILES	HT1080 IDH1KD tx	SW480 rerep	MCF10A rereplic	KB-V1 cytotox	HT1080-NT tox	KB-3-1 cytotox
COC(=O)c1cc2sc(Cl)cc2n1Cc1nc(-c2ccccc2C)oc1C	·	·	·	–	·	–
COc1cc(-c2cnc3c(NC=O)cc(-c4cccc(NC(C)=O)c4)cn23)cc(OC)c1OC	?	·	·	–	?	0.366µM
COc1ccc(C2Nc3cc(OC)ccc3-n3cccc32)cc1 (centres undefined)	–	21µM	16µM	?	–	–
O=C(CCS(=O)(=O)c1ccc(F)cc1)Nc1nc(-c2ccccn2)cs1	–	–	–	–	–	?
CC(C)c1nnc(NC(=O)c2nc(SCc3ccc(F)cc3)ncc2Cl)s1	·	·	·	–	·	–
COCCCNC(=O)C(=O)NCC(c1ccc2c(c1)OCO2)N1CCOCC1 (centres undefined)	·	·	·	–	·	–
Cn1ncc(Cl)c1C(=O)N1CCN(c2ccc(F)cc2)CC1	–	–	–	–	–	–
Cc1ccc(NNC(=O)C(O)(c2cccc(C(F)(F)F)c2)c2cccc(C(F)(F)F)c2)cc1	7.31µM	?	11.6µM	?	7.31µM	16.4µM
CC[C@@H](NCCCn1ccc(NC(=O)OCc2ccccc2)nc1=O)c1ccccc1	–	·	·	–	–	–
COc1ccc(/C=C/C(=O)Nc2ccc3c(c2)CCC3)cc1OC	–	–	–	20.6µM	–	–
O=c1c2c3c(sc2ncn1/N=C/c1ccc([N+](=O)[O-])o1)CCCC3	?	12µM	4.1µM	21µM	?	21µM
CC1CCC(NC(=O)CN2C(=O)NC3(CCCCC3C)C2=O)CC1 (centres undefined)	–	–	–	–	–	–
O=C(COC(=O)C1CCC(N2C(=O)C3C4CCC(C4)C3C2=O)CC1)c1ccc(F)cc1 (centres undefined)	–	–	–	–	–	–
O=C(CN1C(=O)COc2ccccc21)N(Cc1ccccc1)Cc1ccccn1	–	–	–	15µM	–	–
Oc1ccc(-c2csc(-c3c[nH]c4ccccc34)n2)c(O)c1	?	–	?	?	?	18µM
COc1cc(C(=O)O)cc(NC(=O)c2cccs2)c1OC	–	–	–	?	–	–
Cc1cc(N)cc(C)c1-c1c(Br)cc(N)cc1Br	?	?	?	16.4µM	?	13µM
CN1CCCC(CC2c3ccccc3Sc3ccccc32)C1 (centres undefined)	18µM	–	–	18µM	21µM	–
Cc1ccc(/C=N/Nc2nc3ccccc3[nH]2)s1	–	?	?	14.6µM	–	–
CC(C)Nc1ccc(Nc2ccnc3cc4ccccc4cc23)cc1	5.2µM	–	?	?	?	16µM
CC(C)[C@H]1COC(NC2=N[C@@H](C(C)C)CO2)=N1	–	–	–	–	–	?
CC(C)C(C)(C#N)NC(=O)CSc1ncnc2sc(-c3ccccc3)cc12 (centres undefined)	–	–	–	23µM	13µM	–
CCOC(=O)c1cnc(SCc2nc(N)nc(Nc3ccc(C)cc3)n2)nc1N	?	?	10µM	?	?	?
Cn1ncc(N=Cc2ccccc2)c1C(N)=O	–	–	–	?	–	–
CCn1c(SCC(=O)Nc2oc(-c3ccccc3)c(-c3ccccc3)c2C#N)nnc1-c1ccco1	–	–	?	?	–	–
Cc1cccc(C)c1NC(=O)CSc1nc(C)c(CC(=O)c2ccc(Br)cc2)c(C)c1C#N	–	–	16µM	?	–	?
Cc1ccc(NC(=O)CSCC(=O)NNC(=O)c2nn(C)c(=O)c3ccccc23)cc1	–	–	–	–	–	–
COc1ccc(/C=C/C(=O)c2ccc(C(=O)/C=C/c3ccc(OC)c(OC)c3)cc2)cc1OC	–	8.2µM	6.5µM	–	–	?

High-throughput results: PubChem, National Center for Advancing Translational Sciences (NCATS)
